Results on six compounds are retold here after PubChem BioAssay.

Activity calls are given as the source filed them.

In assay [1] the test system is Human papillomavirus type 1a protein E7 (residues 44-93). The assay can be described thus: HPV1a E7 fragment binders on microarrays, primary screen, biochemical, small-molecule microarray, residues 44-93, 635 nm fluorescence (AID 1108).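 Further: E7 fragment applied at 1 µg/mL in TBST for 1 h at 4 C; score combines spot fluorescence with its signal to noise ratio.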 To be noted: small-molecule microarray binding, fluorescence 635 nm; higher = more signal.
Assay [2] is described as follows: modulators of HCV replicon luciferase signal, primary screen, HCV replication inhibitor project, Huh7 cells, luciferase reporter (AID 1109).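 Further: huh7 hepatoma cells harbouring a luciferase neomycin HCV replicon reporter; luciferase luminescence as measure of HCV replicon replication; test concentration not given here.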 To be noted: 48 h, higher = more signal.
Assay [3] concerns the target Left-right determination factor 2 (Homo sapiens) (UniProt O00292). In words: LEFTY2 binders on small-molecule microarrays, primary screen, biochemical, small-molecule microarray, 635 nm fluorescence scan (AID 1110). To be noted: LEFTY2 binding, higher = more signal.
Assay [4] concerns the target Calmodulin-1 (Homo sapiens) (UniProt P0DP23). In words: CALM1 binders on microarrays, EGTA buffer, profiling panel, biochemical, small-molecule microarray, Cy5-labelled CALM1 (AID 1111).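 Further: labelled calmodulin applied in Tris saline Tween buffer holding calcium plus EGTA and DTT.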 The conditions noted are these: Cy5-CALM1 binding fluorescence, higher = more signal.
For assay [5] the target is unchanged. The assay can be described thus: calcium-bound CALM1 binders on microarrays, profiling panel, artefact control for SMM control-protein annotation, biochemical, small-molecule microarray, Cy5-labelled CALM1, plus calcium (AID 1112).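 Further: score merges spot fluorescence with signal to noise from triplicate slides.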 The conditions noted are these: Cy5-CALM1 binding fluorescence, higher = more signal.
Assay [6] is described as follows: small-molecule microarray binders of probe aWnt5a, primary screen, biochemical, biotinylated probe, 635/667 nm fluorescence (AID 1113).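 Further: score merges 667 nm fluorescence intensity with signal-to-noise per printed feature.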 To be noted: higher = more signal.
The nature of assay [7]: small-molecule microarray binders of probe aShh, primary screen, biochemical, biotinylated probe, 635/667 nm fluorescence (AID 1114).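 Further: probe is biotin-labelled aShh protein from a stem cell growth factor screen; measures binding of labelled protein to compounds printed on the slide; score merges feature fluorescence at 667 nm with signal-to-noise.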 The conditions noted are these: higher = more signal.
Assay [8] in a line: small-molecule microarray binders of probe aNog, primary screen, biochemical, biotinylated probe, 635/667 nm fluorescence (AID 1115).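 Further: probe is biotinylated aNog protein used at 0.15 µg/mL for 1 h at 4 C; z-score combines 667 nm fluorescence of each spot with its signal to noise.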 To be noted: higher = more signal.
Assay [9] addresses Torsin-1A-interacting protein 1 (Homo sapiens) (UniProt Q5JTV8). The assay can be described thus: LAP1 binders from COS7 cell lysate, primary screen, small-molecule microarray, 635/667 nm fluorescence (AID 1116). The conditions noted are these: COS7-hLAP1 lysate binding, 635 nm fluorescence, higher = more signal.
For assay [10], the target named is Alpha-bungarotoxin (Bungarus multicinctus) (UniProt P60615). The assay can be described thus: alpha-bungarotoxin binders on microarray, profiling panel, artefact control for SMM control protein annotation, biochemical, small-molecule microarray, Alexa647 label, 635/667 nm fluorescence (AID 1117). To be noted: alpha-BTX-A647 binding fluorescence, higher = more signal.
Sequence of Alpha-bungarotoxin (Bungarus multicinctus) (P60615 whole entry, looked up): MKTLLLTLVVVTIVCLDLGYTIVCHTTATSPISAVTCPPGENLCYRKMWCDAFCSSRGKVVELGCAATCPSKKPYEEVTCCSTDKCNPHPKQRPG

Another assay deals with Albumin (Bos taurus) (UniProt P02769). In words: bovine serum albumin binders on microarray, profiling panel, artefact control for SMM control protein annotation, biochemical, small-molecule microarray, Alexa647 label, 635/667 nm fluorescence (AID 1118).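 Further: score merges 667 nm emission intensity and signal-to-noise per printed compound spot.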 To be noted: BSA-A647 binding, fluorescence 635 nm, higher = more signal.
Sequence of Albumin (Bos taurus) (P02769 whole entry, looked up): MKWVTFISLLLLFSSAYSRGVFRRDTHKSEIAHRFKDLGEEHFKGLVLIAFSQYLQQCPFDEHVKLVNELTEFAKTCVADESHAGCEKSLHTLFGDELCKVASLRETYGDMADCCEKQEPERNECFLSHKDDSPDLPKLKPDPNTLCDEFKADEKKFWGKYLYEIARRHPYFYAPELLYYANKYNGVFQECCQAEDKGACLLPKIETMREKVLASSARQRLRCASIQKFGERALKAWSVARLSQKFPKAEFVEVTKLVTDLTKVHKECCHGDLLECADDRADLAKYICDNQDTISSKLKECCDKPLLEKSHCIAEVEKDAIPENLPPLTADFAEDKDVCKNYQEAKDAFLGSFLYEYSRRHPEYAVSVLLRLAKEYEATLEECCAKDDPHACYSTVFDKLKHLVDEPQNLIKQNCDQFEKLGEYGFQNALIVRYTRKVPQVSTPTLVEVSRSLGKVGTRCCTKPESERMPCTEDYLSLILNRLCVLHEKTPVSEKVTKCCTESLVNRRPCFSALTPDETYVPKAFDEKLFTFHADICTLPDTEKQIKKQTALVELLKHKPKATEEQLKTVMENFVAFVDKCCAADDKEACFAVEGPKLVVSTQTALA
A short description of assay [11]: small-molecule microarray binders of probe aXIP, primary screen, biochemical, NeuroSMM set, 635/667 nm fluorescence (AID 1119).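 Further: probe is the protein aXip251-270 applied at 1 µg/mL to compound-printed slides; binding of probe to printed compounds measured as 667 nm fluorescence plus signal to noise.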 The conditions noted are these: higher = more signal, called active from +8 up or from −8 down.
Assay [12] is described as follows: small-molecule binders of probe aNOTCH3, primary screen, biochemical, small-molecule microarray, 635/667 nm fluorescence (AID 1120).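 Further: probe is a biotin-tagged antibody raised against NOTCH3 rather than NOTCH3 protein; score merges spot fluorescence near 667 nm with spot signal to noise.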 The conditions noted are these: higher = more signal.
The nature of assay [13]: small-molecule binders of probe aNOTCH2, primary screen, biochemical, small-molecule microarray, 635/667 nm fluorescence (AID 1121).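 Further: score merges feature fluorescence read at 667 nm with its signal to noise.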 To be noted: higher = more signal.
For assay [14], the target named is Carbonic anhydrase 2 (Homo sapiens) (UniProt P00918). The assay can be described thus: CAII small-molecule binders, profiling panel, biochemical, small-molecule microarray, Alexa647-labelled CAII (AID 1122). The conditions noted are these: CAII-A647 binding fluorescence, higher = more signal.
Assay [15] in a line: COS7 lysate on small-molecule microarray, probe aHis, 635 nm (AID 1123).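 Further: z-score combines 667nm fluorescence intensity with signal-to-noise per printed compound spot.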 The conditions noted are these: COS7 cell lysate, fluorescence, higher = more signal.
Assay [16] is described as follows: compound binding in COS7 lysate, probe aLAP1, primary screen, cell lysate, small-molecule microarray (AID 1124).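 Further: lysate comes from COS7 cells expressing LAP1 and is applied at 0.3 µg/mL; score merges spot fluorescence near 667 nm with signal-to-noise over triplicate slides.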 The conditions noted are these: probe aLAP1, fluorescence, higher = more signal.
The test system of another assay is Sam68 (KHDRBS1). The assay can be described thus: Sam68 small-molecule binders, primary screen, biochemical, small-molecule microarray, 635 nm fluorescence (AID 1125).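 Further: score merges 667 nm channel intensity with signal to noise over triplicate slides.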 To be noted: small-molecule microarray binding, higher = more signal.
Assay [17] concerns Chordin-like protein 2 (CHRDL2). In words: CHRDL2 small-molecule binders, primary screen, biochemical, small-molecule microarray, 635 nm fluorescence (AID 1126).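 Further: printed compound slides probed with Chrdl2 protein at 4 µg/mL for 1 h at 4 C; score merges 667 nm emission intensity with signal to noise over three replicate slides.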 To be noted: small-molecule microarray binding, fluorescence 635 nm; higher = more signal.
Assay [18] has as its target Concanavalin-A (Canavalia ensiformis) (UniProt P02866). The assay can be described thus: ConA small-molecule binders, primary screen, artefact control for SMM control protein annotation, biochemical, small-molecule microarray, Alexa647 label, 635 nm (AID 1127).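 Further: z combines 667 nm emission intensity with signal-to-noise across three replicate slides.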 The conditions noted are these: ConA-A647 binding fluorescence, higher = more signal.

Sequence of Torsin-1A-interacting protein 1 (Homo sapiens) (Q5JTV8 whole entry, looked up): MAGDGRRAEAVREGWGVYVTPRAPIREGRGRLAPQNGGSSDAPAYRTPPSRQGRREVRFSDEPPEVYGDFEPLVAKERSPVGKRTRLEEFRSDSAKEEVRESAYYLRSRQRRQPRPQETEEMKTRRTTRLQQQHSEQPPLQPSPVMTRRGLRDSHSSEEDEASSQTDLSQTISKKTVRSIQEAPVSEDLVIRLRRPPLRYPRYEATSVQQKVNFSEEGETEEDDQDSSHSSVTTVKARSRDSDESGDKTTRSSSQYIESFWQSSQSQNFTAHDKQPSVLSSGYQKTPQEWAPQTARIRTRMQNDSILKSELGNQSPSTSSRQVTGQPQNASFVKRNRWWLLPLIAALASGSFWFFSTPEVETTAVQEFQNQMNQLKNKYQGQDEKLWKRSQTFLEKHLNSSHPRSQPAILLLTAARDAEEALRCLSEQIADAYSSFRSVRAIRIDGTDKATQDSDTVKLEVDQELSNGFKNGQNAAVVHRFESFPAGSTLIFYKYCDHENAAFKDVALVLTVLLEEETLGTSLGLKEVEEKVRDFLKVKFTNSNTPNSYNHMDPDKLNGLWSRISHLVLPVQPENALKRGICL
Sequence of Concanavalin-A (Canavalia ensiformis) (P02866 whole entry, looked up): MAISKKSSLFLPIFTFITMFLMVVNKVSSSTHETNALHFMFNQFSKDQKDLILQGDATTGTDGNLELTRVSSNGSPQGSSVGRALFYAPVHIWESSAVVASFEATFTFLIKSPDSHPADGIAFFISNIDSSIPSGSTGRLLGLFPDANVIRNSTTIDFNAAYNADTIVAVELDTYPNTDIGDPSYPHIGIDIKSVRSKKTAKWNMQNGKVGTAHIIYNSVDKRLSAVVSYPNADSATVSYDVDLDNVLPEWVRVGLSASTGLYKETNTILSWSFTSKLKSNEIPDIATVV
Sequence of Left-right determination factor 2 (Homo sapiens) (O00292 whole entry, looked up): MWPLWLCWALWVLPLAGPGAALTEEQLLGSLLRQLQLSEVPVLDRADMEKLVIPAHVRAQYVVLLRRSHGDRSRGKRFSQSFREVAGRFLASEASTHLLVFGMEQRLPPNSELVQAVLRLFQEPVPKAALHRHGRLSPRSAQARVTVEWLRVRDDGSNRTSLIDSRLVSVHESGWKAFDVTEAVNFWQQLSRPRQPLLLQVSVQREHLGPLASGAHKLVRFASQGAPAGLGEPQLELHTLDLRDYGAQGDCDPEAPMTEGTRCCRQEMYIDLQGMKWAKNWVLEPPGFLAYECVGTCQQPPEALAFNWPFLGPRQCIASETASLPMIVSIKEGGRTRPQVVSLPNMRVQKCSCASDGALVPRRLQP

With `O=C1C[C@@](C(=O)NCc2ccccc2)(c2ccc([N+](=O)[O-])cc2)[C@@H](c2ccc(CO)cc2I)N1C1CCCCC1`, the composite z-score is 1.14 in [1]; 0.597 in assay [3]; 0.261 in assay [4]; 0.315 in assay [5]; 0.0733 in assay [6]; 0.192 in assay [7]. The composite z-score is -0.175 in assay [8]; 0.52 in assay [9]; 0.414 in [10]; -0.13 in the assay with Albumin (Bos taurus); 0.446 in [12]; 0.202 in [13]. Besides, the composite z-score in [14] was 0.448; in [15] it was 1.15; in [16] it was -0.0355; in the assay with Sam68 (KHDRBS1) it was 1.23; in assay [17], 0.633; in assay [18], 0.957. The same compound displayed a z-score in [2] of -2.36. The composite Z-score in assay [11] was -0.0966 (inactive).
Consider `C=CC[C@]1(C(=O)N2CCOCC2)N=C(c2ccc(OCCCO)cc2)O[C@H]1c1ccccc1CN=[N+]=[N-]`, for which the composite z-score in assay [1] worked out at 1.42; in assay [3], 0.366; in assay [4] it was 1.84; in assay [5], 0.403; in assay [6], 0.127; in [7] it was 0.398. Further, the composite z-score turned out to be 1.88 in assay [8]; 1.94 in assay [9]; 0.948 in assay [10]; 0.971 with Albumin (Bos taurus); 0.533 in assay [12]; 0.0402 in assay [13]. Moreover, the composite z-score was 0.385 in [14]; 2.92 in [15]; 1.64 in [16]; 1.29 with Sam68 (KHDRBS1); -0.321 in assay [17]; 1.15 in assay [18]. In assay [2], the z-score was -1.85. Also, in [11], the composite Z-score was 0.0707 (inactive).
On to `COCCOC(=O)N1C(=O)[C@@]2(c3cc(C#CCCO)ccc31)[C@H](C(=O)N1CCc3cc(OC)c(OC)cc3C1)[C@H]1C(=O)O[C@H](c3ccccc3)[C@H](c3ccccc3)N1[C@@H]2c1ccc(OCCO)cc1`, for which the composite z-score in assay [1] is 1.32; in [3] it was 0.887; in assay [4] it was 0.842; in assay [5], 0.224; in [6] it was -0.0731; in assay [7], -0.304. Besides, the composite z-score is 0.299 in assay [8]; 0.868 in assay [9]; 0.826 in assay [10]; 0.455 in the assay with Albumin (Bos taurus); 0.19 in [12]; -0.147 in assay [13]. For the same compound, the composite z-score in assay [14] was 0.476; in assay [15] it was 1.54; in assay [16], 0.765; in the assay with Sam68 (KHDRBS1) it was 1.3; in [17] it was 0.956; in [18], 1.09. This compound also gave a z-score in [2] of -1.32. For the same compound, the composite Z-score in assay [11] was 0.552 (inactive).
For `COCCOC(=O)N1C(=O)[C@@]2(c3cc(C#Cc4ccc(OC)cc4)ccc31)[C@H](c1ccc(OCCO)cc1)N1[C@H](c3ccccc3)[C@H](c3ccccc3)OC(=O)[C@H]1[C@@H]2C(N)=O`, the composite z-score was 1.32 in [1]; 0.701 in assay [3]; 2.09 in assay [4]; 0.451 in [5]; -0.0792 in [6]; 0.296 in assay [7]. Also, the composite z-score in [8] was 0.683; in assay [9], 1.36; in assay [10], 2.23; with Albumin (Bos taurus), 0.641; in [12] it was 0.132; in assay [13], -0.0404. Besides, the composite z-score in assay [14] worked out at 0.573; in [15], 0.441; in [16] it was 0.617; in the assay on Sam68 (KHDRBS1), 1.35; in assay [17] it was 0.488; in assay [18] it was 1.16. For the same compound, the z-score in assay [2] was -2.33. The composite Z-score in [11] was 0.498 (inactive).
As for `COC(=O)[C@@]1(Cc2ccccc2)[C@H]2c3cc(C(=O)N(C)C)n(Cc4ccc(O)c(OC)c4)c3C[C@H]2CN1C(=O)c1ccccc1`, the composite z-score in [1] is 1.45; in assay [3], -0.276; in [4], 1.46; in assay [5], 1.17; in assay [6], 0.75; in assay [7], 0.16. The composite z-score in assay [8] was -0.322; in [9], 0.141; in assay [10], 0.245; in the assay with Albumin (Bos taurus), 0.955; in assay [12], 0.808; in assay [13], -0.246. The composite z-score in [14] was 0.759; in [15], 2.17; in assay [16] it was 0.091; with Sam68 (KHDRBS1), 0.507; in assay [17] it was -0.629; in [18], 1.1. In addition, the z-score in [2] was -2.56. In assay [11], the composite Z-score is 0.403 (inactive).
As for `COc1ccc([Si](C)(C)[C@@H]2[C@@H](CCO)O[C@]3(C(=O)N(Cc4ccccc4)c4ccc(N5CCCCC5=O)cc43)[C@H]2C)cc1`, the composite z-score in [1] is 1.4; in assay [3] it was 0.489; in assay [4], 0.972; in [5], 0.0653; in assay [6] it was -0.122; in [7] it was -0.2. Besides, the composite z-score in assay [8] was -0.352; in assay [9], 0.678; in [10], 1.08; in the assay with Albumin (Bos taurus) it was 0.375; in [12], 0.924; in assay [13], -0.108. Besides, the composite z-score in [14] amounted to 0.08; in assay [15] it was 0.72; in assay [16], 0.0284; in the assay on Sam68 (KHDRBS1) it was 1.31; in assay [17] it was 0.212; in assay [18] it was 1.12. The z-score in assay [2] is -5.21. Further, the composite Z-score in assay [11] was -0.364 (inactive).
